# This is one part of a sample in which hits are shown more often than they occur.
# GluA2 TARP mod – modulators of AMPA receptor GluA2-stargazin complexes | O88602+P19491 | HEK293 GluA2+stargazin, membrane potential dye (FDSS), glutamate EC50; hits were called plate by plate, in both directions | calls only at 30 µM | 40,000 compounds, 3.5% hits;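 active = any of four per-well response measures lying three or more SD from its plate-wide compound average, in either direction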
# GIRK2 activator – GIRK2 channel activators by thallium flux. 34,000 tested, under 10 active. HEK293 GIRK2/NPY4 cells, thallium flux fluorescence. activation (% efficacy), % for hits at 37.5 µM. AID 1259324;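 active = primary screen hit, no activity in plain HEK293 cells, and in GIRK2-only cells above 5% efficacy rising with concentration; inactive = the rest, including fluorescent compounds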;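 also: efficacy is normalized control-subtracted fluorescence 15 s after thallium addition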
# Starred values were filed as active, the others as inactive; i = inactive; x = not tested or not shown; + = active, no number; ! = a repeat was not active.
SMILES,GluA2 TARP mod,GIRK2 activator
COc1ccc(-c2nnc(NC(=O)Cc3ccc(C)cc3)o2)c(OC)c1,i,i
CCOc1ccccc1-c1nc(COC(=O)c2nnn(-c3ccc(Cl)cc3)c2C)c(C)o1,+,x
O=C(NCc1cccs1)Nc1ccc(Cl)c(N2CCCS2(=O)=O)c1,i,i
COc1ccc(C(=O)/C=C/c2ccc(C(=O)O)cc2)c(OC)c1,i,x
NC(=O)C1CCN(C(=O)c2csc(Nc3ccc(OC(F)F)cc3)n2)CC1,i,i
CC(=O)Cc1nsc(NC(=O)c2oc3ccc(C)cc3c2C)n1,i,x
CCOC(=O)N1CCC(NC(=O)C(=O)Nc2ccccc2SC)CC1,i,i
O=C(NCC(O)(c1ccco1)C1CC1)NC1CCCCC1 (stereo not given),+,i
COc1cccc(NC(=O)c2sccc2S(=O)(=O)N2CCN(c3ccc(Cl)cc3)CC2)c1,x,i
CN1C(=O)c2ccc(NC(=O)c3ccno3)cc2C1=O,+,x
Cc1c(Cl)cccc1S(=O)(=O)NCC(O)(c1ccccc1)C(F)(F)F (stereo not given),+,i
O=C(NCC1CCN(C2CCCC2)CC1)c1ccc2c(c1)OCO2,x,i
O=C(Cn1cnc(-c2ccccc2)cc1=O)N1CCN(c2ccccc2)CC1,i,i
CC(C)(C)c1ccc(S(=O)(=O)c2cc3cc(F)cc(F)c3oc2=O)cc1,i,x
CCOc1ccccc1N1CC(C(=O)Nc2ccccc2F)CC1=O (stereo not given),x,i
Cc1ccc(C)c(Cn2c(C3CC(=O)N(c4ccccc4)C3)nc3ccccc32)c1 (stereo not given),+,x
COc1cccc(C(CNC(=O)C2CCN(S(C)(=O)=O)CC2)N2CCOCC2)c1 (stereo not given),i,i
COCCn1c(=O)c2c(nc(-n3nc(C)cc3C)n2C)n(C)c1=O,+,x
CCCN1C(=O)NC2(CCN(C(=O)Nc3ccc(OC)cc3)CC2)C1=O,i,i
CCOC(=O)Cn1c(=O)c2c(nc3n(-c4ccc(C)cc4)c(C)c(C)n23)n(C)c1=O,i,x
O=C(c1ccco1)N1CCc2ccc(NS(=O)(=O)C3CCCCC3)cc21,i,i
COc1ccc(OCC(=O)Nc2ccc3c(c2)N(C(=O)C(C)(C)C)CC3)cc1,i,i
O=C(NCc1ccccc1)N1CCN(c2ccc3nnc(-c4ccco4)n3n2)CC1,+,i
O=C(Nc1ccc(-c2ccc(N3CCOCC3)nn2)cc1)Nc1ccccc1F,i,i
CN(c1ccc(F)cc1)S(=O)(=O)c1ccsc1-c1nc(-c2ccc(F)cc2)no1,i,i
SMILES,GluA2 TARP mod,GIRK2 activator
COc1ccc(-c2noc(C3CCN(S(=O)(=O)c4ccc(C)cc4)CC3)n2)cc1,+,i
COc1cc(COCC2CCN(C(=O)CC(c3ccccc3)c3ccccc3)CC2)cc(OC)c1,i,i
Cc1cc(NC(=O)c2cccc(Cl)c2)n(C(C)C)n1,x,i
CC(=O)N1N=C(c2ccc[nH]2)CC1c1ccc2nccnc2c1 (stereo not given),i,x
Nc1nc2ccc(S(=O)(=O)N3CCCCC3)cc2s1,+,i
Cc1ccc(C)c(N2C(=O)N(Cc3ccc(Br)cc3F)C3CS(=O)(=O)CC32)c1 (stereo not given),i,x
CSc1nn(CC(=O)Nc2cccc(Cl)c2)c(N)c1S(=O)(=O)c1ccccc1,+,x
COc1cc(/C=C2\SC(=S)N(c3cccc(C)c3C)C2=O)ccc1O,+,x
O=S(=O)(NCCN1CCOC(c2ccccc2)C1)c1ccccc1Cl (stereo not given),x,i
O=C(CS(=O)(=O)c1cccs1)Nc1ccc2c(c1)OCO2,i,i
Cn1c(=O)c2c(nc(N3CCOCC3)n2CCSc2ncccn2)n(C)c1=O,+,x
COc1ccc(C)c2sc(N(CCN3CCOCC3)C(=O)c3ccc(Cl)s3)nc12,+,x
O=C(Cc1ccc(Cl)cc1)N1CCN(c2ccc(Nc3ccccn3)nn2)CC1,i,i
Cn1c(=O)c2c(nc3n(CCN4CCOCC4)c(-c4ccccc4)cn23)n(C)c1=O,+,x
COc1cccc2cc(C(=O)NCC(O)c3ccc(C(F)(F)F)cc3)oc12 (stereo not given),x,i
Cc1nc(-c2ccccc2)sc1-c1cc(=O)[nH]c(SCC(=O)NCc2ccccc2Cl)n1,x,i
COc1ccc(S(=O)(=O)Nc2ccc(CC(=O)NC3CC3)cc2)cc1OC,i,i
CCCCn1c(SCc2nc(-c3ccc(Cl)cc3)no2)nc2ccsc2c1=O,+,i
C=CCNC(=O)NCC1CCN(S(C)(=O)=O)CC1,x,i
O=C(NCC1CCN(C(=O)c2cc3ccccc3o2)CC1)C1CC(=O)N(c2ccccc2)C1 (stereo not given),i,i
O=C(NCC(F)(F)F)C1CCN(C(=O)Cc2ccc(Cl)cc2)CC1,x,i
CN1C(=O)C(=C2C=C(c3ccccc3)N(Cc3ccco3)C3=C2CCCC3)C(=O)N(C)C1=O,+,x
O=C(Nc1ccc(-c2ccc(N3CCOCC3)nn2)cc1)Nc1cccc(Cl)c1,+,i
COc1ccc([N+](=O)[O-])cc1NC(=O)c1ccccc1NS(=O)(=O)c1ccccc1,i,i
O=C(NCCc1ccc(F)cc1)Nc1ccc([N+](=O)[O-])cc1,+,x
SMILES,GluA2 TARP mod,GIRK2 activator
COc1ccc(N2CCN(C(c3cccs3)C(C)NS(=O)(=O)c3ccc(Cl)cc3)CC2)cc1 (stereo not given),+,x
COc1ccc(-c2cc(N3CCC(C(=O)NCc4ccco4)CC3)ncn2)cc1,i,i
COc1ccc(NC(=O)CN2CCCN(Cc3cc(C)ccc3C)S2(=O)=O)c(OC)c1,i,i
CN1CCC(CNS(=O)(=O)c2ccc(C(C)(C)C)cc2)CC1,i,x
COc1ccc2sc(=NC(C)=O)n(CCSC)c2c1,i,x
O=C(Nc1ccc(CC(=O)N2CCCC2)cc1)c1ccc2c(c1)OCO2,x,i
CC(=O)c1cccc(NC(=O)CCc2csc(NS(=O)(=O)c3ccccc3)n2)c1,+,i
CC(C)N1CCc2c(sc(NC(=O)c3ccco3)c2-c2nc3ccccc3s2)C1,+,x
O=c1c2nccnc2n(Cc2ccccc2Cl)c(=O)n1Cc1ccc(F)cc1,i,i
Cc1nc2ccccn2c(=O)c1NC(=O)C(C)Oc1ccc2c(c1)OCO2 (stereo not given),i,i
O=C(NCC(O)c1ccc(C(F)(F)F)cc1)Nc1cccs1 (stereo not given),+,x
CC(=O)Nc1ccc(NC(=O)CN(Cc2ccc(Cl)cc2)S(=O)(=O)c2cccnc2)cc1,i,i
CN1C2=C(C(=O)CC(C)(C)C2)C(c2cc(Br)ccc2O)C2=C1CC(C)(C)CC2=O,+,x
Cc1c(Cl)cccc1S(=O)(=O)NCC(O)c1ccsc1 (stereo not given),i,i
COc1ccc(S(=O)(=O)NCc2nnnn2-c2ccc(F)cc2)cc1,+,x
CCc1ccc(Oc2cc(N3CCC(C(=O)NCCc4ccccn4)CC3)ncn2)cc1,i,i
COC(=O)/C=c1/s/c(=C(/C#N)C(=O)NCc2ccco2)n(-c2ccccc2)c1=O,i,i
O=C1CCC(C(=O)Nc2nc(CC(=O)N3CCN(c4ccccc4)CC3)cs2)N1 (stereo not given),i,i
CC(C(=O)Nc1nc2ccccc2s1)N1C(=O)c2ccccc2S1(=O)=O (stereo not given),+,x
CCN(CC)S(=O)(=O)CCNC(=O)c1ccccc1,+,x

# High-throughput results from PubChem.
